Screens as filed in PubChem.
D2 PAM-1: positive allosteric modulators of human D2 dopamine receptor; P14416; HEK293 T-REx D2, calcium flux, EC20 dopamine potentiation; potentiation, % at 10 µM; hit rate 0.34% among 340,000; AID 485347;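 active = potentiation over 3 SD above the plate norm, cut at about 30% in these data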; note: 0% is about no effect
Target sequence (P14416 whole entry, looked up): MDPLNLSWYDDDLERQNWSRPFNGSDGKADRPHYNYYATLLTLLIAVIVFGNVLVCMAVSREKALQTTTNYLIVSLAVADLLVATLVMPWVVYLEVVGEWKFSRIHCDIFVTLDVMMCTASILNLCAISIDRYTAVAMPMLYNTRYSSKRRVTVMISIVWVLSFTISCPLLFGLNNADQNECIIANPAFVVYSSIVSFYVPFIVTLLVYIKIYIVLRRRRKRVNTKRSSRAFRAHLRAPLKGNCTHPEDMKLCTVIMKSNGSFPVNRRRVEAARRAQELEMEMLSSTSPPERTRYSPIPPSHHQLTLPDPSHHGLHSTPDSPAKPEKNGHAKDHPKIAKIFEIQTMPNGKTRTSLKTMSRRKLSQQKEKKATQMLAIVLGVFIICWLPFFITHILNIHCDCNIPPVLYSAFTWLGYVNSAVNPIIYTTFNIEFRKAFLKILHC
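Potentiation of an EC20 dopamine calcium response measured kinetically over 180 s, after a preceding 180 s compound-only read flagging agonists. Cells: inducible Hek293 Trex D2 line, 4000/well, cultured overnight at 30 C before dye loading.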
D2 PAM-2: potentiates the human D2 dopamine receptor allosterically; P14416; DiscoveRx D2 beta-arrestin cells, luminescence, 90 min; 100% = 57 uM dopamine signal; potentiation, % (concentration not given with the values); hit rate 0.23% among 360,000; AID 624464; in the data active = potentiation above about 50%; inconclusive = mostly about 30% to 49%
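PathHunter beta-arrestin assay in DiscoveRx D2 cells. Compounds were added with an EC20 of dopamine (50 nM final) for 90 min at 37 deg C. Luminescence was read 1 h after detection reagent, with 57 uM dopamine as the EC100 control.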
D2 ag-1: agonists of human D2 dopamine receptor (beta-arrestin). P14416. DiscoveRx PathHunter D2 beta-arrestin, luminescence, 90 min; 100% = 57 uM dopamine signal. activation, % (no concentration beside the values). hit rate 0.084% among 360,000; in the data active = activation above about 40%; inconclusive = between about 15% and that limit
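Agonist mode: compounds alone added to overnight-plated D2 PathHunter cells for 90 min at 37 C, with 57 uM final dopamine (EC100) defining full response. Beta-arrestin recruitment detected by chemiluminescent reagent, read after 1 h at ambient temperature.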
D2 ag-2: activates the human D2 dopamine receptor. hit rate 0.53% among 340,000. activation, % at 2 µM. P14416. HEK293 T-REx D2 cells, calcium flux agonist mode;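 active = activation over 3 SD above normal in the single-dose calcium agonist read, cut at about 30% in these data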; note: 0% is about no effect
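Tetracycline-induced HEK293 Trex cells with D2 receptor force-coupled to calcium signaling, plated overnight at 30 C and loaded with no-wash calcium dye. Calcium flux read kinetically for 180 s after compound addition; responses flag agonists.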
D2 antagonist: antagonizes the human D2 dopamine receptor; AID 485344; HEK293 TREx D2 cells, calcium flux, dopamine EC80; inhibition, % at 10 µM; P14416; hit rate 2% among 340,000; in the data active = inhibition above about 30%; inactive = below that, where a call was filed; note: 0% is about no effect
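Read-out: kinetic calcium fluorescence (1 cycle/s) in inducible HEK293 T-REx D2 cells after an EC80 dopamine addition that followed 180 s compound preincubation. Loss of the dopamine response indicates antagonism.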
* = called active by the depositor; ? = inconclusive; . = no result given. Rows were chosen to be rich in hits. Some 2.4% of all compounds tested hit in one or more screens of this group.

SMILES | D2 PAM-1 | D2 PAM-2 | D2 ag-1 | D2 ag-2 | D2 antagonist
C/C(=C\C(=O)c1ccncc1)Nc1ccccc1O | . | 50.1* | 9.9 | . | .
Oc1ccc(-c2nccc(-c3ccc(Cl)cc3Cl)n2)cc1 | 94.8* | -2.8 | -0.3 | -0.7 | 6.5
N#C/C(=C/c1ccc(-c2ccccc2)o1)c1nc(-c2cccs2)cs1 | 10.2 | 2.9 | 1.6 | 87.2* | -16.0
Cc1cc(N2CCN(c3ccccc3)CC2)n2ncnc2n1 | 6.2 | -1.9 | -1.9 | 0.4 | -6.8
CC(=O)N1CCc2cc(C(=O)CN3CCC(C)CC3)ccc21 | -3.9 | -3.9 | 2.0 | 0.7 | 7.2
COC(=O)[C@@]1(Cc2ccc(F)cc2)[C@H]2c3cc(C(=O)N4CCCC4)n(CCc4ccc(O)c(O)c4)c3C[C@H]2CN1C(=O)c1ccccc1 | -25.1 | . | . | 87.5* | 96.3*
CCC(=O)Nc1ccc(C(=O)n2nc(C)cc2C)cc1 | 14.6 | 1.5 | -2.9 | 0.7 | -26.0
CCC(C)(C)NC(=O)c1ccc2c(c1)N(CC(=O)NC1CCCC1)C(=O)C(C)(C)O2 | -30.7 | -12.1 | -5.7 | -1.3 | 62.3*
CC(C)C(=O)Nc1cccc(COc2ccc(CN(Cc3ccccc3)C(=O)OC(C)(C)C)cc2)c1 | . | -5.5 | -1.3 | . | .
O=C(CC1CCCCC1)Nc1ccc(-c2ccc3nncn3n2)cc1 | 43.1* | -1.6 | -2.4 | 0.1 | 10.7
CCNc1nc(Oc2ccc(OCC(=O)OC)nn2)nc(N2CCOCC2)n1 | 5.6 | . | . | 0.4 | .
Cc1ccccc1C(=O)NC1CC2CCCC(C1)N2Cc1ccc(Cl)cc1 (stereo not given) | -23.5 | -27.2 | -7.4 | 0.7 | 75.6*
COc1ccc2nc(NC(=O)C3CC(=O)N(c4ccccc4)C3)sc2c1 (stereo not given) | 5.6 | -7.4 | -1.2 | -0.3 | 31.2*
COc1ccc(CNC(=O)c2cccn2-c2nnc(N3CCCC3)s2)c(OC)c1 | -2.2 | . | . | -0.7 | .
COCCNC(=O)C(c1ccc(C)o1)N(C(=O)C(=O)NC1CCCCC1)c1ccc(F)cc1 (stereo not given) | 34.1* | 0.9 | 0.0 | -0.5 | -5.7
CCOC(=O)/C(=C\c1ccc(N2CCC(c3ccccc3)=N2)cc1)C(C)=O | . | -19.1 | 0.2 | . | .
O=C(CN1CCCCCC1)Nc1ccccc1OC(F)F | -6.3 | -8.7 | -4.5 | -1.2 | 6.3
CCOC(=O)COc1cccc2c(=O)n(CC(=O)N3CCCCC3)ccc12 | 4.5 | -4.3 | 1.7 | 0.3 | 21.5
CCCCc1ccc(NC(=S)N2CCN(c3ccccn3)CC2)cc1 | 10.6 | -9.5 | 8.7 | 0.6 | -5.7
COc1ccc(CCC(C)Nc2ccccc2F)cc1 (stereo not given) | 5.4 | 0.1 | -1.0 | -0.9 | -17.7
O=C(NNC(=S)NC(=O)c1cccnc1)c1ccc(Cl)cc1 | . | -10.0 | -2.6 | . | .
CCCc1cc(C(N)=O)c(NC(=O)c2ccoc2C)s1 | . | -10.5 | -5.1 | 1.7 | 30.9*
COc1ccc(S(=O)(=O)N(C)C)cc1NC(=O)COC(=O)Cn1cnc2ccccc2c1=O | -12.8 | -1.7 | 0.2 | 0.5 | 37.9*
COc1ccccc1Cn1ccn(Cc2ccc(C)cc2)c(=O)c1=O | -8.9 | . | . | 0.8 | .
CC(NC(=O)c1ccco1)C(c1cccs1)N1CCN(c2ccccc2F)CC1 (stereo not given) | 37.7* | 7.7 | -1.2 | -0.7 | 21.6
SMILES | D2 PAM-1 | D2 PAM-2 | D2 ag-1 | D2 ag-2 | D2 antagonist
O=C(O)c1ccccc1SCC(=O)N1CCCCC1 | 3.2 | 3.3 | -0.6 | -0.1 | -0.2
Cc1cc(C)n(CCNC(=O)[C@H]2O[C@@H](n3cnc4c(N)ncnc43)[C@H](O)[C@@H]2O)n1 | . | 2.0 | -2.1 | . | .
Cc1cc(O)ccc1C1(c2ccc(O)cc2C)OC(=O)c2ccccc21 | 6.6 | -2.6 | -0.7 | 0.2 | -2.8
CC(C)COc1ccccc1C(=O)NC(CO)C(=O)O (stereo not given) | 6.8 | -6.0 | -1.9 | -0.6 | 42.8*
CCOC(=O)N1CCN(C(=O)c2ccc(OCC)c(OCC)c2)CC1 | 1.1 | -19.9 | -4.7 | 0.1 | 32.7*
CC(=O)N1c2ccc(S(=O)(=O)NCC3CCC(C(=O)Nc4ccc(C)cn4)CC3)cc2CC1C (stereo not given) | 34.2* | -9.8 | 1.4 | -0.1 | -13.6
Cc1cccc(-c2nc3c4ccccc4n(CC(=O)Nc4cccc(F)c4)c(=O)n3n2)c1 | -2.7 | . | . | . | .
